Test results as given in ChEMBL document CHEMBL4513216, “Probing the Open Global Health Chemical Diversity Library for Multistage-Active Starting Points for Next-Generation Antimalarials” (ACS Infect Dis, 2020).
Screen size: about 69,000 compounds; about 8,600 (12%) showed an effect of 50% or more. Only a selection was taken, and strong results are over-represented in it overall.

The compounds below were run on Plasmodium berghei (assay: Screen against P. berghei liver stage (PbLuc), transformed with Luciferase, at 10uM). Settings: tested at 10 uM.
Format: functional, HepG2

Compound	INHIBITION [%]
O=C(NC[C@H]1C[C@@H]2CCN1C[C@@H]2CN1CCCCC1)Nc1ccsc1	33.2
CCCN1CCCN(C(=O)c2ccc(Oc3cccnc3)cc2)CC1	61
O=C(N[C@@H]1CCN(Cc2cccc3nonc23)C[C@H]1O)c1cccnc1	12.9
NCC1(c2cccc(F)c2)CCOCC1	50.2
CC(c1ccco1)N(C)Cc1nc2c(cnn2C)c(=O)[nH]1 (stereo unspecified)	66.8
CC(C)(C)n1ncc2c1NC(=O)CC2c1ccc(C(=O)O)cc1 (stereo unspecified)	-12.2
O=C(NCCNc1ncccn1)C1CCN(C(=O)N2CCCC2)CC1	-33.9
O=C([C@@H]1COC[C@H]2CN(c3ccncn3)C[C@H]21)N1CCCCO1	-11.6
CN(C)C[C@@H]1CN(C2CCN(c3ccccc3Cl)CC2)C[C@@H]1CO	22.3
CCN1Cc2cc3c(cc2NCCC1=O)OCO3	64.6
CN(C)S(=O)(=O)NC(=O)CC(c1ccccc1)C(F)(F)F (stereo unspecified)	62.8
COC(=O)CC1C(=O)NCCN1c1nc2c(s1)c(C)nn2C (stereo unspecified)	51.1
O=C(NCC1CCS(=O)(=O)C1)c1cccc(CN2CCCC2)c1 (stereo unspecified)	24.7
Cc1nc(N2CCOCC2)ncc1-c1cc(O)nc(N2CCCC2)n1	-27.1
O=C(c1ccno1)N1CCOC[C@H](Oc2ccccc2)C1	25.3
CCc1ccc(NC(=O)N2C[C@@H]3C[C@H](C(=O)NC(C)C)[C@H](C2)O3)cc1	-31.1
CCc1noc(CN2CCC(C(=O)Nc3cnn(CC)c3)CC2)n1	5.9
CC(C)CN(C)c1ccc(C(=O)N2CCCC2c2cnn(C)c2)cn1 (stereo unspecified)	52.1
C[C@H]1CCCCN1CCCNc1nccc(-c2c[nH][nH]c2=O)n1	23.4
CCOc1ccc(OC2CCCN(c3cnn(C)c3)C2=O)cc1 (stereo unspecified)	25.8
Cc1ccc(C)c2c(O)cc(CN3CCC(=O)NCC3C)nc12 (stereo unspecified)	3.69
Cc1cc2c(N3CCC(N(C)CCc4cnn(C)c4)CC3)ncnc2s1	51.2
CCN(CC)c1nc(Nc2cccc(C(C)O)c2)nc2ccccc12 (stereo unspecified)	87.2

Compound	INHIBITION [%]
Cc1cc(C[C@@H]2COC[C@H]2NCc2ccc(Br)s2)on1	31.8
CN(Cc1cc(C2CC2)[nH]n1)C(=O)c1cnn2ccn(C)c12	14.9
CN1C(=O)C(c2ccccc2)CC12CCN(CCOCCO)CC2 (stereo unspecified)	-26.4
c1cc(-c2cncnc2)cc(-c2ccn(CC3CCNC3)n2)c1 (stereo unspecified)	46.4
Cc1cc(C)c2c(NCc3nncn3C3CCCCC3)ncnc2n1	-41.4
CCc1cc(CNC(=O)NCC(c2ccco2)N2CCCC2)[nH]n1 (stereo unspecified)	36.6
CCCn1cc(-c2ccnc(NC3CCc4ccccc43)n2)c(C)n1 (stereo unspecified)	82.2
CCC1=N[C@@]2(CC[C@@H]3CN(Cc4ccc(C)cc4)C[C@@H]32)C(=O)N1C	34.9
Cc1ccc(N2CCC(C(O)c3cccs3)CC2)nn1 (stereo unspecified)	56.3
CC(C)n1nc2c(cc1=O)CN(c1ncnc3ccccc13)CC2	94.5
NC(=O)c1ccc(OCC(=O)N2CCCC2c2ccc[nH]2)cc1 (stereo unspecified)	28.2
CNc1snc(C)c1C(=O)N1CCCC(n2cc(C)cn2)C1 (stereo unspecified)	58.5
Cc1ccc2c(c1)CN(CC(=O)NCCc1ccc(F)cc1)CC(C)O2 (stereo unspecified)	-46.4
COC(=O)c1cccc(C2CNCCN2C(C)=O)c1 (stereo unspecified)	24.99
Cc1nc(N2CCOCC2)nc2c1CN(CC(=O)N(C)C)CC2	16.8
O=C1NC2(CCCN(C(=O)CCn3cncn3)C2)Oc2ccccc21 (stereo unspecified)	-5.279
Cc1ncc2c(n1)CCN(CCCc1nc3ccccc3o1)C2	-65.2
CCn1c(C)cc(C(=O)N2CCCC(C(=O)c3nccn3C)C2)c1C (stereo unspecified)	-1.09
Cc1noc([C@@H]2C[C@@H]3CCN(CC4CC4)C[C@H]3O2)n1	-6.39
CN1CCC(c2n[nH]cc2-c2ccnc(N)c2)C1 (stereo unspecified)	16.05
O=C1OCCN1CC(=O)N1C[C@@H]2CC[C@H]1CN(C(=O)c1ccccc1)C2	-12.6
Cc1cncnc1C1CCN(C(=O)CN(C)C)CC1	-15.1
Nc1cc2c(nn1)CCN(C(=O)CCC1CCCCC1)C2	62.6

Compound	INHIBITION [%]
CCCN1CCC(c2cc(CCOc3ccc(C(F)(F)F)cc3)[nH]n2)C1 (stereo unspecified)	58
Cn1cccc1C(=O)N1CC[C@H]2[C@H]1CCN2CC1CCOCC1	27.5
COCC1c2c(cnn2C)CCN1C(=O)c1cc(C)on1 (stereo unspecified)	38.5
Cc1oc(C(=O)O)cc1S(=O)(=O)Nc1cc(Br)ccc1F	-0.96
O=C1CN(CC2CC2)Cc2nc(NCc3ccccc3)sc21	29.3
COCCn1ccc(NCc2cc3cc(F)ccc3o2)n1	5.58
CCc1nn(C)c2[nH]nc(NC(=O)c3cccnc3OC)c12	43.1
COCCN(Cc1cccc(C#N)c1)Cc1nc(C)no1	41.2
COc1cccc(CC(=O)N2CCC(NCc3c[nH]nc3C)CC2)c1	-17.35
Clc1ccccc1CCn1ccnc1-c1cn(C2CCNCC2)nn1	22.4
O=S(=O)(C1CC1)N1CCc2c(CN3CCOCC3)cncc2C1	12.6
Cc1cc(C)c(CNC(=O)N2CCOC(c3ccccc3)C2)c(=O)[nH]1 (stereo unspecified)	31.9
COc1ccccc1OC1CCN(C(=O)c2c[nH]c(=O)[nH]c2=O)CC1	-7.76
Fc1cccc(N2CCCC3(C2)CN(c2ncccn2)CCO3)c1 (stereo unspecified)	80.5
c1ccc(-c2nc3c(c(NCCCn4cncn4)n2)CCNCC3)nc1	57.3
Cc1ncc(-c2ccnc(N3CC[C@H](O)C3)n2)c(-c2cccnc2)n1	-13.7
COc1ccc(N)c(N2CCN(C(C)=O)CC2)n1	42.3
N#Cc1ccccc1N1CCCN(C(=O)CCc2ccco2)CC1	-2.53
c1cnc(N2CCCC3(COCCN(c4nncs4)C3)C2)cn1 (stereo unspecified)	17.5
O=C(NCCn1ccc(-c2ccccn2)n1)C1CC1	-30
CCN1Cc2cc(F)ccc2N(CC(O)C(F)(F)F)CCC1=O (stereo unspecified)	47.2
CCN(CC)Cc1ccc(C(=O)N2CCN(CC(C)O)CC2)o1 (stereo unspecified)	21.5
CC(SCC(=O)N(C)CC(=O)NC1CC1)c1cc(F)ccc1F (stereo unspecified)	49.3

Compound	INHIBITION [%]
Cc1cc(NC(N)=O)ccc1C(=O)N(C)C	61
O=C1CCC2(CCC(NC(=O)NCc3ccccc3)CC2)N1 (stereo unspecified)	-46.7
COc1cc(N2CCC3(CC2)CC(N2CCN(C)CC2)CO3)ncn1 (stereo unspecified)	26
Cc1cccc(Oc2ccccc2CNC(=O)C2CCNC(=O)C2)c1 (stereo unspecified)	-33.7
CCc1noc(CCC(=O)N[C@@H]2CC[C@@H](n3ccnc3)[C@@H]2O)n1	8.72
CN(C)C(=O)N1C[C@H]2CC[C@@H](C1)N(Cc1nnc(-c3ccco3)o1)C2	11.6
NC(=O)c1ccc(N2CCN(Cc3c(Cl)cncc3Cl)CC2)nc1	30.7
CSCCC(NC(=O)c1ccc2ccccc2n1)C(=O)O (stereo unspecified)	42.6
Cc1ccc(O)c(CNC2CCCN(Cc3noc(C4CC4)n3)C2)n1 (stereo unspecified)	15.3
Cc1ccc(CN(Cc2ccccn2)C(=O)C2CCCCCN2C)s1 (stereo unspecified)	27.6
CC(C)COc1cncc(N2CCCN(c3ncccn3)CC2)n1	50.4
CC(C)C(=O)NC1CCCN(C(=O)c2cc(Cl)ccc2O)C1 (stereo unspecified)	18.2
N#Cc1cccc(N2CC3(CCN(C(=O)C4CC=CC4)C3)CC2=O)c1 (stereo unspecified)	13.6
Cc1cccc(-c2nc(N)nc3c2CN(C(=O)c2ccncn2)C3C)c1 (stereo unspecified)	19.9
CS(=O)(=O)NCCC(=O)NCc1cccnc1-n1cnc2ccccc21	41.2
CN(C)C(=O)C1CCN(C2CCN(CC3CCC3)CC2)CC1	26.5
c1ncc2c(n1)CN(Cc1nc(-c3ccsc3)no1)CC2	-16
CC(C)n1ccc(-c2cc(C(=O)N3CCN(C)CC3)c3ccccn23)n1	16.9
Cn1ccnc1CN(Cc1ccccn1)Cc1ccccc1Cl	79.6
CCCn1ccc2ccc(NC(=O)N(C)CCOC)cc21	20.5
CN(C)C(=O)COCc1nnc2n1CCN(Cc1ccsc1)C2	39.4
CC(C)c1nn(C)c(N(C)C)c1CNC1CCCOc2ccccc21 (stereo unspecified)	35.4
Cc1cccc(N2CCCC2c2nc(C)ncc2CN(C)C)n1 (stereo unspecified)	-3.94

Compound	INHIBITION [%]
Cc1nc(CN(Cc2ccccc2F)C2CCC2)no1	-16.6
CCCc1cc(C(=O)N2CCCC(n3ccnc3C)C2)[nH]n1 (stereo unspecified)	10.8
Cn1cc(NC(=O)NCc2ccoc2)ccc1=O	47.4
Cc1nn(C)c2nc(C3CC3)c(Cl)c(C(=O)O)c12	23.4
COCc1nc(CN2CCOC(CNc3cccnn3)C2)cs1 (stereo unspecified)	14.1
CS(=O)(=O)N[C@H]1COC[C@@H]2CN(Cc3ccco3)C[C@@H]21	-19.1
Cc1n[nH]cc1CNCC1(c2cccc(F)c2)CCOCC1	-11.9
CC(C)CCN1CCc2cc(C(=O)N(C)C)c(NCC3CC3)nc2CC1	-35
Cc1noc2ncc(C(=O)NCC3CCCO3)cc12 (stereo unspecified)	-17.45
Cc1cc(CN2CCN(Cc3ccc(C#N)cc3OC(F)F)CC2)no1	14.27
Cc1cc2ccccc2n1CCC(=O)NCCCc1nnc(N)s1	0.426
CCOc1ccc(C2CCCN2C(=O)NCCn2ccnc2)cc1 (stereo unspecified)	8.85
COc1ccc2c(c1)OCC(CNC(=O)c1ccncc1)C2 (stereo unspecified)	4.2
CC(C)c1cc(CN(C)C(=O)C(C)N2CCc3ccccc3C2)no1 (stereo unspecified)	63.1
N#CC1(C(=O)N2CCCN(c3nccs3)CC2)CCCC1	7.305
CC(C)(C)c1nc(CN2CCc3onc(-c4cccc(F)c4)c3C2)no1	67.7
COc1cc(Oc2ccc(C(F)(F)F)cn2)ccc1CN1CCCC1	91.5
O=C(NCc1sc2ccccc2c1Cl)c1cc2n(n1)CCNC2	25.1
CC(C)CN(Cc1nc2c(cnn2C)c(=O)[nH]1)CC(C)C	-33.55
